Reference: PubChem BioAssay (NCATS)
Several values for one entry are separate records, joined by “and”; a condition that tells them apart may be missing. Equal values may be shown once. Results filed as inconclusive are left out. Where a call stands in place of a potency, no number is given. A number with no mark means an inactive call. Activity calls are given as the source filed them. Calls come from the whole dose curve; as a rule, active = well fitted curve in the direction sought with a large enough effect; inconclusive = small, poorly fitted or top-dose-only effect, or another doubt; inactive = no such curve, though single readings can be large; an effect the other way counts as inactive or inconclusive. Numbered stars: 1 amine (or outer) side, 2 acyl side, 3 side chain; on linkers, the order of the positions; unused ones are H or OH. Bridge positions count the residues as written; N and C are the ends. Square brackets hold non-standard residues; d marks the D form. Peptide text beside a SMILES is read from it. I, II: the chains in the order shown. Actinocin(9to1) = Cc1c2oc3c(C)ccc(C(=O)[*:1])c3nc-2c(C(=O)[*:2])c(N)c1=O; NMeV = CN[C@H](C(=O)O)C(C)C; Sar = CNCC(=O)O

Assays:
[1] = system: MKL-2; experiment: qHTS assay to identify novel small-molecules to repurpose for Merkel cell carcinoma treatment (AID 1296009); details: MCC and control cell lines, CellTiter-Glo viability, 72 h; series mostly up to 46 µM; note: nearly all actives have a fitted effect of over 60% in size
Method in brief: (§1)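 Dose-response viability screen; 72 hr exposure at 37 degree celsius; CellTiter-Glo added, 10 min room temperature, luminescence read; RLUs scaled between no-cell and DMSO wells.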

[2] = system: NIH3T3; experiment: as above; details: MCC and control cell lines, CellTiter-Glo viability, 72 h; at 44.8 µM (top of the series) unless noted
Method in brief: as §1

[3] = system: UISO; experiment: as above; details: MCC and control cell lines, CellTiter-Glo viability, 72 h; series mostly up to 46 µM
Method in brief: as §1

[4] = system: WaGa; experiment: as above; details: MCC and control cell lines, CellTiter-Glo viability, 72 h; series mostly up to 46 µM
Method in brief: as §1

[5] = system: C33A; experiment: Primary qHTS to identify gynecologic anti-cancer compounds using libraries of approved drugs and bioactive compounds (AID 1345084); details: Gynecologic cancer cell panel viability, ATPlite luminescence, 48 h; series mostly up to 57.5 µM; note: nearly all actives have a fitted effect of over 55% in size
Method in brief: (§2)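 48 h compound exposure at 37 C, 5% CO2; five-point qHTS. ATPlite luminescence readout of cell ATP.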

[6] = system: CAOV3; experiment: as above; details: Gynecologic cancer cell panel viability, ATPlite luminescence, 48 h; series mostly up to 57.5 µM
Method in brief: as §2

[7] = system: CASKI; experiment: as above; details: Gynecologic cancer cell panel viability, ATPlite luminescence, 48 h; series mostly up to 57.5 µM
Method in brief: as §2

[8] = system: Es-2; experiment: as above; details: Gynecologic cancer cell panel viability, ATPlite luminescence, 48 h; series mostly up to 57.5 µM
Method in brief: as §2

[9] = system: HeLa; experiment: as above; details: Gynecologic cancer cell panel viability, ATPlite luminescence, 48 h; series mostly up to 57.5 µM
Method in brief: as §2

[10] = system: Hek293T; experiment: as above; details: Gynecologic cancer cell panel viability, ATPlite luminescence, 48 h, control line for the selectivity index; series mostly up to 57.5 µM
Method in brief: as §2

[11] = system: JEG-3; experiment: as above; details: Gynecologic cancer cell panel viability, ATPlite luminescence, 48 h; series mostly up to 57.5 µM
Method in brief: as §2

[12] = system: OV90; experiment: as above; details: Gynecologic cancer cell panel viability, ATPlite luminescence, 48 h; series mostly up to 57.5 µM
Method in brief: as §2

[13] = system: PA-1; experiment: as above; details: Gynecologic cancer cell panel viability, ATPlite luminescence, 48 h; series mostly up to 57.5 µM
Method in brief: as §2

[14] = system: SKOV3; experiment: as above; details: Gynecologic cancer cell panel viability, ATPlite luminescence, 48 h; series mostly up to 57.5 µM
Method in brief: as §2

[15] = system: Tov-21-G; experiment: as above; details: Gynecologic cancer cell panel viability, ATPlite luminescence, 48 h; series mostly up to 57.5 µM
Method in brief: as §2

[16] = system: Tov112D; experiment: as above; details: Gynecologic cancer cell panel viability, ATPlite luminescence, 48 h; series mostly up to 57.5 µM
Method in brief: as §2

[17] = Drug repurposing screens with cells derived from glioblastoma tumor samples (AID 1345199); details: GBM patient neurospheres viability, ATP luminescence, 48 h; note: nearly all actives have a fitted effect of over 40% in size
Method in brief: (§3)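 Primary testing used CD133+ neurospheres from four GBM patients, seven concentrations, 48 h exposure and ATP-based viability; confirmation added three slower-growing patient lines.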

[18] = system: astro; experiment: as above; details: viability, ATP luminescence, 48 h; series mostly up to 45.9 µM
Method in brief: as §3

[19] = at 45.9 µM (top of the series), tumour line B
[20] = at 45.9 µM (top of the series), tumour line D
[21] = at 46 µM (top of the series), tumour line A
[22] = at 46.1 µM (top of the series), tumour line C
[23] = at 20 µM (top of the series), tumour line C
[24] = at 21.2 µM (top of the series), tumour line B
[25] = at 21.2 µM (top of the series), tumour line D
Potency is the fitted concentration of half-maximal effect.

## O=C(O)CNC(=O)c1ccccc1
[1]
  Potency: inactive
[2]
  outcome: inactive
[3]
  Potency: inactive
[4]
  Potency: inactive
[5]
  Potency: inactive
[6]
  Potency: inactive
[7]
  Potency: inactive
[8]
  Potency: inactive
[9]
  Potency: inactive
[10]
  Potency: inactive
[11]
  Potency: inactive
[12]
  Potency: inactive
[13]
  Potency: inactive
[14]
  Potency: inactive
[15]
  Potency: inactive
[16]
  Potency: inactive
[17]; [19]
  activity, negative = cell killing: -9.91%
[17]; [20]
  activity, negative = cell killing: -0.469%
[17]; [21]
  activity, negative = cell killing: 3.77%
[17]; [22]
  activity, negative = cell killing: -1.09%
[18]
  Potency: inactive

## Cc1cc2c(cc1CC(=O)c1sccc1S(=O)(=O)Nc1onc(C)c1Cl)OCO2
[1]
  Potency: inactive
[3]
  Potency: inactive
[4]
  Potency: inactive
[5]
  Potency: inactive
[6]
  Potency: inactive
[7]
  Potency: inactive
[8]
  Potency: inactive
[9]
  Potency: inactive
[10]
  Potency: inactive
[11]
  Potency: inactive
[12]
  Potency: inactive
[13]
  Potency: inactive
[14]
  Potency: inactive
[15]
  Potency: inactive
[16]
  Potency: inactive

## NC(=O)CC[C@@H]1NC(=O)[C@H](Cc2ccccc2)NC(=O)[C@H](Cc2ccc(O)cc2)NC(=O)CCSSC[C@@H](C(=O)N2CCC[C@H]2C(=O)N[C@@H](CCCN=C(N)N)C(=O)NCC(N)=O)NC(=O)[C@H](CC(N)=O)NC1=O
[1]
  Potency: inactive
[2]
  outcome: inactive
[3]
  Potency: inactive
[4]
  Potency: inactive
[5]
  Potency: inactive
[6]
  Potency: inactive
[7]
  Potency: inactive
[8]
  Potency: inactive
[9]
  Potency: inactive
[10]
  Potency: inactive
[11]
  Potency: inactive
[12]
  Potency: inactive
[13]
  Potency: inactive
[14]
  Potency: inactive
[15]
  Potency: inactive
[16]
  Potency: inactive
[17]; [19]
  activity, negative = cell killing: -2.8% and 1.21%
[17]; [20]
  activity, negative = cell killing: -7.07% and -4.13%
[17]; [21]
  activity, negative = cell killing: -24.9% and -29%
[17]; [22]
  activity, negative = cell killing: -17.6% and 1.07%
[18]
  Potency: inactive

## Cc1c2oc3c(C)ccc(C(=O)N[C@@H]4C(=O)N[C@H](C(C)C)C(=O)N5CCC[C@H]5C(=O)N(C)CC(=O)N(C)[C@@H](C(C)C)C(=O)O[C@@H]4C)c3nc-2c(C(=O)N[C@@H]2C(=O)N[C@H](C(C)C)C(=O)N3CCC[C@H]3C(=O)N(C)CC(=O)N(C)[C@@H](C(C)C)C(=O)O[C@@H]2C)c(N)c1=O (I: T[dV]P[Sar][NMeV] / II: T[dV]P[Sar][NMeV]; ester I:1-I:C, II:1-II:C; linker I:N-II:N via Actinocin(9to1))
[1]
  Potency: 0.0038 µM (active)
[3]
  Potency: 0.0033 µM (active)

## CC(C)(C(=O)c1cccnc1)c1cccnc1
[1]
  Potency: inactive
[2]
  outcome: inactive
[3]
  Potency: inactive
[4]
  Potency: inactive
[5]
  Potency: inactive
[6]
  Potency: inactive
[7]
  Potency: inactive
[8]
  Potency: inactive
[9]
  Potency: inactive
[10]
  Potency: inactive
[12]
  Potency: inactive
[13]
  Potency: inactive
[14]
  Potency: inactive
[15]
  Potency: inactive
[16]
  Potency: inactive
[17]; [23]
  activity, negative = cell killing: -7.19%
[17]; [24]
  activity, negative = cell killing: -14.8%
[17]; [25]
  activity, negative = cell killing: -8.11%
[17]; at 21.3 µM (top of the series), tumour line A
  activity, negative = cell killing: -19.8%

## CN1[C@@H]2CC[C@H]1CC(OC(=O)c1c[nH]c3ccccc13)C2 (stereo not given in full)
[1]
  Potency: inactive
[2]
  outcome: inactive
[3]
  Potency: inactive
[4]
  Potency: inactive
[5]
  Potency: inactive
[6]
  Potency: inactive
[7]
  Potency: inactive
[8]
  Potency: inactive
[9]
  Potency: inactive
[10]
  Potency: inactive
[11]
  Potency: inactive
[12]
  Potency: inactive
[13]
  Potency: inactive
[15]
  Potency: inactive
[16]
  Potency: inactive
[17]; [19]
  activity, negative = cell killing: 0.619%
[17]; [20]
  activity, negative = cell killing: -12.6%
[17]; [22]
  activity, negative = cell killing: 13.1%
[17]; tumour line A
  Potency: 11.2 µM (active)
[18]
  Potency: inactive

## CC(=O)OCC(=O)[C@@]1(O)[C@H](C)C[C@H]2[C@@H]3CCC4=CC(=O)C=C[C@]4(C)[C@@]3(F)[C@@H](O)C[C@@]21C
[1]
  Potency: inactive
[2]
  outcome: inactive
[3]
  Potency: inactive
[4]
  Potency: inactive
[5]
  Potency: inactive
[6]
  Potency: inactive
[7]
  Potency: inactive
[8]
  Potency: inactive
[9]
  Potency: inactive
[10]
  Potency: inactive
[11]
  Potency: inactive
[12]
  Potency: inactive
[13]
  Potency: inactive
[14]
  Potency: inactive
[15]
  Potency: inactive
[16]
  Potency: inactive
[17]; [23]
  activity, negative = cell killing: -1.02%
[17]; [24]
  activity, negative = cell killing: -13.3%
[17]; [25]
  activity, negative = cell killing: -10.9%
[17]; [19]
  activity, negative = cell killing: 1.42%
[17]; [20]
  activity, negative = cell killing: -14.4%
[17]; [22]
  activity, negative = cell killing: -7.18%
[18]
  Potency: inactive

## OC[C@H]1O[C@H](O[C@]2(CCl)O[C@H](CCl)[C@@H](O)[C@@H]2O)[C@H](O)[C@@H](O)[C@H]1Cl
[1]
  Potency: inactive
[2]
  outcome: inactive
[3]
  Potency: inactive
[4]
  Potency: inactive
[5]
  Potency: inactive
[6]
  Potency: inactive
[7]
  Potency: inactive
[8]
  Potency: inactive
[9]
  Potency: inactive
[10]
  Potency: inactive
[11]
  Potency: inactive
[12]
  Potency: inactive
[13]
  Potency: inactive
[14]
  Potency: inactive
[15]
  Potency: inactive
[16]
  Potency: inactive

## CC1(C)OC[C@@H](COC(=O)CCc2ccc(OC[C@@H](O)CNCCNC(=O)N3CCOCC3)cc2)O1
[1]
  Potency: inactive
[3]
  Potency: inactive
[4]
  Potency: inactive
[5]
  Potency: inactive
[6]
  Potency: inactive
[7]
  Potency: inactive
[8]
  Potency: inactive
[9]
  Potency: inactive
[10]
  Potency: inactive
[11]
  Potency: inactive
[12]
  Potency: inactive
[13]
  Potency: inactive
[14]
  Potency: inactive
[15]
  Potency: inactive
[16]
  Potency: inactive
[17]; [19]
  activity, negative = cell killing: -1.97% and -1.33%
[17]; [20]
  activity, negative = cell killing: -8.36% and -5.13%
[17]; [22]
  activity, negative = cell killing: 1.06% and -5.37%

## CC(=O)Nc1c(I)cc(I)c(C(=O)O)c1I
[1]
  Potency: inactive
[2]
  outcome: inactive
[3]
  Potency: inactive
[4]
  Potency: inactive
[5]
  Potency: inactive
[7]
  Potency: inactive
[8]
  Potency: inactive
[9]
  Potency: inactive
[10]
  Potency: inactive
[11]
  Potency: inactive
[12]
  Potency: inactive
[13]
  Potency: inactive
[14]
  Potency: inactive
[15]
  Potency: inactive
[16]
  Potency: inactive
[17]; [19]
  activity, negative = cell killing: -18.2%
[17]; [20]
  activity, negative = cell killing: -1.85%
[17]; [21]
  activity, negative = cell killing: -31.3%
[17]; [22]
  activity, negative = cell killing: 23.7%
[18]
  Potency: inactive

## CC(C)n1nc(-c2cc3cc(O)ccc3[nH]2)c2c(N)ncnc21
[1]
  Potency: 8.41 µM (active)
[3]
  Potency: 9.44 µM (active)
[4]
  Potency: 2.99 µM (active)
[5]
  Potency: 0.794 µM (active)
[6]
  Potency: 1.58 µM (active)
[7]
  Potency: 8.91 µM (active) and 15.8 µM (active)
[8]
  Potency: 3.16 µM (active) and 2.24 µM (active)
[9]
  Potency: 17.8 µM (active) and 14.1 µM (active)
[10]
  Potency: 3.98 µM (active)
[11]
  Potency: inactive
[12]
  Potency: 5.01 µM (active) and 2.82 µM (active)
[13]
  Potency: 4.47 µM (active)
[14]
  Potency: 1 µM (active) and 631 nM (active)
[15]
  Potency: 11.2 µM (active) and 4.47 µM (active)
[16]
  Potency: 7.94 µM (active)
